NPC1 prom act: activates the NPC1 promoter; Huh7 NPC1 promoter luciferase reporter, 24 h; Potency, µM (titrated, usually from 9.22 µM), for the others: at the highest dose activation, actives largely listed as activators; hit rate 2.4% among 320,000; AID 485313; also: % of control where 0% means no effect; nearly all actives have a fitted effect of over 60% in size
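Luciferase expression driven by the NPC1 promoter was measured in stably transfected Huh7 cells after a 24 h compound incubation, using a luciferase reagent and a luminescence read.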
FLuc modulator: counter-screen for miR-21 project: firefly luciferase inhibitors or activators; P08659; purified FLuc, Km substrates, luminescence inhibition; Potency, µM (titrated, usually from 57.5 µM), for the others: at the top dose activity change, negative = inhibition, usual class: inhibitors; hit rate 6.9% among 360,000;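 also: plate controls were vehicle for no effect and reference inhibitor for full effect; nearly all actives have a fitted effect of over 55% in size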
Target sequence (P08659 whole entry, looked up): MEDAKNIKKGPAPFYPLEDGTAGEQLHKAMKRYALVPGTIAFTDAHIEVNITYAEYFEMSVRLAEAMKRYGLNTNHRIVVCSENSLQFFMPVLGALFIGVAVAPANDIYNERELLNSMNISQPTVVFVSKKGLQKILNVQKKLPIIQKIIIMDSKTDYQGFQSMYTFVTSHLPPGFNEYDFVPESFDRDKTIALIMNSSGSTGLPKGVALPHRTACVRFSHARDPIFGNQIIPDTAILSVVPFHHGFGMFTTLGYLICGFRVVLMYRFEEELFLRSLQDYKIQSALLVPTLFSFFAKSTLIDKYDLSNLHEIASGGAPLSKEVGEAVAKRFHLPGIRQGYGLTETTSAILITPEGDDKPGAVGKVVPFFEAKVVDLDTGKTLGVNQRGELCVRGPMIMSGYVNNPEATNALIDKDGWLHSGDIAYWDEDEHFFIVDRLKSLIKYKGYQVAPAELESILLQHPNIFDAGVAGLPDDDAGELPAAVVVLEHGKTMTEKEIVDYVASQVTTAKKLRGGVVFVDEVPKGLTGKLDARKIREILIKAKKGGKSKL
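Purified P. pyralis luciferase (10nM final) with 10uM D-luciferin and 10uM ATP (Km levels) in 50mM Tris acetate pH 7.5, 10mM Mg acetate, 0.01% Tween-20, 0.05% BSA; qHTS 6-point titration, ~60 µM downward; luminescence read.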
SMN2 splice enh: enhancers of SMN2 splice variant expression; HEK293 SMN2-luciferase splicing reporter, luminescence, 30-36 h; Potency, µM (doses to about 46.1 µM), inactives show at the highest dose activity change, positive = activation, usual class: activators; hit rate 2.8% among 210,000; AID 1458; also: % of control where 0% means no effect; nearly all actives have a fitted effect of over 55% in size
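HEK293 cells carry an SMN2 minigene-luciferase reporter in which exon 7 inclusion puts luciferase in frame. Cells were seeded at 2000 cells/well, attached for 10-12 hours, then exposed to compounds for 30-36 hours at 37C before ONE-Glo luminescence.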
Rab9 prom act: Rab9 promoter activation; Huh7 Rab9 promoter-luciferase reporter, luminescence, 24 h; Potency, µM (series often up to 9.22 µM), for the others: top-dose activation, negative = inhibition, most hits filed as activators; hit rate 2.8% among 320,000; also: % of control where 0% means no effect; nearly all actives have a fitted effect of over 60% in size
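Luciferase signal after 10 min detection reagent at ambient indicates Rab9 promoter upregulation; stably transfected Huh7 cells were treated 24 h with compound in DMSO at 37 °C, 5% CO2.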
ELG1 genotoxic: genotoxicity induction in ELG1-luciferase HEK293T cells; HEK293T ELG1-luciferase reporter, luminescence, 16 h; AID 504466; hit rate 1.3% among 330,000; Potency, µM (doses to about 46 µM), without a hit: top-dose activity change, positive = activation, usual class: activators; also: % of control where 0% means no effect; nearly all actives have a fitted effect of over 60% in size
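Cells (2,000/well) expressing the ELG1-luciferase fusion are dosed by pin tool and kept 16 hr at 37 °C, 5% CO2. Signal comes from ONE-Glo luciferase reagent after 30 min at room temperature.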
An asterisk follows results filed as active; ? = inconclusive; / = no result given; [ ] = dose if it differs, or a comment. Hits are enriched below; roughly 7.4% of the tested compounds scored in any of these assays. Calls follow the shape of the dose curve; as a rule, active = well fitted curve in the direction sought with a large enough effect; inconclusive = small, poorly fitted or top-dose-only effect, or another doubt; inactive = no such curve, though single readings can be large; an effect the other way counts as inactive or inconclusive. Potency is read from the fitted curve at half-maximal effect.

SMILES	NPC1 prom act	FLuc modulator	SMN2 splice enh	Rab9 prom act	ELG1 genotoxic
Cc1ccc(NC(=O)C2CC(O)CN2C(=O)OCc2ccccc2)cc1C (centres undefined)	2.0%	5.5%	/	-1.6%	1.6%
O=C(COc1ccccc1[N+](=O)[O-])N/N=C/c1cccc(OC(=O)c2ccc3c(c2)OCO3)c1	4.8%	-13.7%	?	1.0%	?
COc1ccc(/C=C/C(=O)c2oc3ccc(F)cc3c2C)cc1	11.2%	9.53µM*	-35.5%	0.8%	2.6%
O=C(COC(=O)CCc1nc2ccccc2s1)NCc1ccco1	-4.8%	7.1%	21.9%	-1.5%	0.4%
CCOC(=O)Cc1c(C)nc2c(-c3ccccc3)c(C)[nH]n2c1=O	2.1%	-11.7%	-17.1%	1.9%	-2.9%
Cc1ccc(NC(=O)Nc2ccccc2C(N)=O)cc1	16.7%	2.69µM*	/	14.9%	12.0%
Cc1ccc(NC(=O)c2ccc(C#CC3(O)CCCCC3)cc2)cc1C	2.2%	1.5%	-13.2%	-7.7%	-2.3%
Clc1cc2nc(-c3cccnc3Cl)[nH]c2cc1Cl	0.891µM*	3.01µM*	/	?	4.61µM*
CSc1ncccc1C(=O)Nc1ccc2nc(C)sc2c1	22.8%	16.9µM*	/	0.6%	12.4%
COc1ccc2c(c1)CC/C(=C/c1ccncc1)C2=O	-2.3%	13.5µM*	-58.1%	-13.6%	-0.3%
O=C(c1ccccc1)c1c[nH]c2cc3c(cc2c1=O)OCO3	-6.7%	0.3%	16.6%	0.7%	5.7%
Cc1ccc(NC(=S)N2CCN(Cc3ccccc3)CC2)cc1	-0.2%	12µM*	-58.2%	13.9%	34.3%
COC(=O)N[C@@H](c1cccc(C)c1)C(C(C)=O)C(=O)OC (some centres undefined)	/	/	9.8%	/	/
Cc1c(C)c2ccc(OCC(=O)N3CCC(C(=O)O)CC3)cc2oc1=O	-0.8%	19µM*	/	-1.2%	-1.3%
CCCc1nc2nc(C)c(NS(=O)(=O)c3ccc(C)c(C)c3)c(=O)n2[nH]1	/	?	0.6%	/	/
Cn1c(=O)n(CCOc2ccc(Cl)cc2Cl)c2ccccc21	-0.3%	-15.8%	-14.9%	2.7%	14.6%
O=C(Nc1ccc(-c2nc3ccccc3[nH]2)cc1)c1ccccc1NS(=O)(=O)c1ccc(F)cc1	-4.1%	?	-23.9%	6.1%	-0.2%
COc1ccc(-c2nc3ccccn3c2C=O)cc1	3.98µM*	10.7µM*	?	3.16µM*	?
CC(C)OC(=O)CSc1nnc2c3ccccc3n(C)c2n1	-4.0%	4.2%	-7.8%	-2.0%	?
NC(CCC(=O)NC(CCSC(CC(=O)O)C(=O)O)C(=O)NCC(=O)O)C(=O)O (centres undefined)	/	/	3.2%	/	/
Fc1ccc(N=Cc2ccc[nH]2)cc1	-0.3%	-9.0%	/	-3.9%	1.0%
CCOc1ccc(NC(=O)Nc2ccccc2C(N)=O)cc1	7.7%	1.2µM*	5.5%	0.0%	2.0%
CCCn1c(SCc2nc(-c3cc(OC)ccc3OC)no2)nnc1-c1ccc(Cl)cc1	/	-4.9%	-8.0%	/	/
CCOC(=O)c1c(NC2=NS(=O)(=O)c3ccccc32)sc2c1CCCCC2	1.41µM*	-0.3%	/	?	1.0%
COc1ccc(S(=O)(=O)Nc2ccc3c(c2)n(C)c(=O)n3C)cc1OC	2.1%	1.9%	/	0.9%	?
SMILES	NPC1 prom act	FLuc modulator	SMN2 splice enh	Rab9 prom act	ELG1 genotoxic
CCn1c(C)nc2cc(C(=O)N/N=C/c3ccc(O)c(O)c3O)ccc21	-1.6%	13.5µM*	-18.2%	4.6%	-17.1%
Cc1n[nH]c(=O)n1-c1ccc(OCc2ccccc2)cc1	?	21.3µM*	/	2.82µM*	?
CC(=O)N1CCc2cc(S(=O)(=O)NCCC(=O)Nc3ccc4c(c3)OCCO4)ccc21	25.8%	15.1µM*	?	26.1%	?
Cc1cc(N/N=C/c2ccccc2)nc(N2CCOCC2)n1	5.5%	12µM*	/	1.4%	8.8%
COc1ccc(-c2coc(CCC(=O)N3CCN(c4cc(C)ccc4C)CC3)n2)cc1	/	/	/	/	-1.0%
O=C(O)c1cccc(-n2sc3ccccc3c2=O)c1	0.8%	?	/	0.8%	-0.3%
O=c1[nH]c(/C=C/c2ccccc2Cl)nc2ccccc12	?	0.849µM*	/	0.398µM*	2.06µM*
